An excerpt weighted towards active compounds, which were near 12% of everything screened.
L3MBTL1 block: inhibitors of human L3MBTL1; Q9Y468; AlphaScreen L3MBTL1–H3K9me1 peptide binding; Potency, µM (series often up to 57.1 µM), without a hit: at the highest dose activity, negative = inhibition, hits mostly inhibitors; hit rate 0.66% among 230,000; further: on the % scale 0 is the no-effect control and ±100 the full control effect; nearly all actives have a fitted effect of over 60% in size
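L3MBTL1 50 nM + b-AHA-H3(1-15)K9me1 75 nM, 30 min RT; compound added, 30 min RT; streptavidin donor/Ni-chelate acceptor beads 10 ug/mL each final, 30 min RT dark; AlphaScreen read.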
Sfp PPTase inh: blocks B. subtilis Sfp PPTase activity; Potency, µM, for the others: largest response in the series, negative = inhibition, hits mostly inhibitors; Biochemical Sfp PPTase activity, qHTS; Q9F4F7; AID 1490; hit rate 3.5% among 310,000;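 further: the enzyme is Sfp with the accession as filed and its product quenches rhodamine fluorescence; 0% = enzyme reaction without inhibitor and -100% = no enzyme wells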
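Step 1, compound plus 15 nM Sfp-PPTase, 15 min, room temperature. Step 2, add rhodamine-CoA (5 uM) and BHQ-2-YbbR (12.5 uM). Step 3, read 525/598 nm fluorescence at 0 and 30 min.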
HP1b binding inh: inhibitors of HP1-beta chromodomain binding to methylated histone tails | AlphaScreen HP1-beta / biotin-H3K9me3 peptide binding | hit rate 0.56% among 390,000 | P83916 | Potency, µM (titrated, usually from 114 µM), for inactives: at the highest dose activity change, negative = inhibition, most hits filed as inhibitors; further: nearly all actives have a fitted effect of over 70% in size
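Compound inhibition of the preformed complex between 50 nM HP1-beta and 50 nM biotinylated H3K9me3 peptide was read by AlphaScreen. Buffer was PBS pH 7.4 with 0.01% Tween-20. Incubations ran 30 min at room temperature, with 10 ug/mL donor/acceptor beads.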
G9a inh: G9a (human) methyltransferase inhibition. Q96KQ7. G9a H3K9 monomethylation, AlphaScreen, 2 h. Potency, µM (top dose mostly 102 µM), without a hit: top-dose activity, negative = inhibition, actives largely listed as inhibitors. hit rate 8.8% among 350,000; further: on the % scale 0 is the no-effect control and ±100 the full control effect; nearly all actives have a fitted effect of over 75% in size
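Step 1: enzyme (final 20 nM) with compound, 15 min RT. Step 2: substrate peptide 500 nM and SAM 20 uM, 2 h RT. Step 3: anti-H3K9me1 antibody and AlphaScreen beads, 10 min, then plate read.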
BAZ2B inh: blocks human BAZ2B | Q9UIF8 | AlphaScreen BAZ2B-H3K14Ac peptide displacement | Potency, µM (series often up to 114 µM), inactives show top-dose activity change, negative = inhibition, hits mostly inhibitors | hit rate 4.4% among 360,000; further: on the % scale 0 is the no-effect control and ±100 the full control effect; nearly all actives have a fitted effect of over 60% in size
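Complex of BAZ2B and biotin-H3K14Ac (50 nM apiece) forms over 30 min at RT, then faces library compounds up to 110 uM for another 30 min; AlphaScreen beads added, 20 min dark incubation, luminescence read.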
JMJD2A Tudor: inhibitors of human JMJD2A Tudor domain. O75164. AlphaScreen JMJD2A-Tudor / H3K4me3 peptide binding. Potency, µM (top dose mostly 114 µM), inactives show at the highest dose activity change, negative = inhibition, most hits filed as inhibitors. hit rate 4.4% among 390,000. AID 504339; further: on the % scale 0 is the no-effect control and ±100 the full control effect; nearly all actives have a fitted effect of over 50% in size
* marks the source's active call; other numbers are inactive results; ? = inconclusive; . = not tested or not shown; [ ] = remark or other dose. The call rests on the fitted dose curve; in most records, active means well fitted curve in the direction sought with a large enough effect; inconclusive means small, poorly fitted or top-dose-only effect, or another doubt; inactive means no such curve, though single readings can be large; an effect the other way counts as inactive or inconclusive. Potency means the concentration at half of the fitted maximal effect.

SMILES | L3MBTL1 block | Sfp PPTase inh | HP1b binding inh | G9a inh | BAZ2B inh | JMJD2A Tudor
NNC(=O)c1cccc(Cn2cc(Br)c([N+](=O)[O-])n2)c1 | . | -12% | 55% | 40µM* | -23% | 3%
C#CCOCCOCCOCCNc1nc(N2CCN(C(=O)CCCCCCCCCCNC(=O)[C@H](CCCCN)n3cc(C[C@@H](C)CC)nn3)CC2)nc(N2CCN(C(=O)CCCCCCCCCCNC(=O)[C@@H]([C@H](C)O)n3cc(C)nn3)CC2)n1 | -9% | . | ? | -4%[2.33 µM] | 50µM* | 56µM*
COc1ccccc1CNS(=O)(=O)c1cnc(N)nc1 | . | . | 13%[57 µM] | 21%[59 µM] | 2% | -8%
CCOC(=O)C1(C)NC(c2ccccc2F)C2C(=O)N(c3cccc(C(C)=O)c3)C(=O)C21 (stereo unspecified) | 4% | 7% | ? | 13% | 19% | 35µM*
CCCCc1nc2c(c3c1C[C@H](C)OC3)CN(S(=O)(=O)CCCC)CC2 | . | -4% | . | . | . | .
COC(=O)c1cc2c(cc1NC(=O)c1cnn(-c3ccccc3)c1-n1cccc1)OCO2 | . | . | 26% | 7%[59 µM] | 2% | -11%
COc1cccc(N=Nc2ccc3cccnc3c2O)c1 | . | 15% | ? | 7.1µM* | 13µM* | 14µM*
Cc1ccc(S(=O)(=O)n2nc(C)c(S(=O)(=O)N3CCC(C)CC3)c2C)cc1 | . | . | 7% | -8%[59 µM] | -23% | 79µM*
O=C1CCC(C(=O)OCc2c(Cl)cccc2Cl)N1 (stereo unspecified) | 4% | 17% | 27% | 25%[59 µM] | 4% | 5%
CN(C)CCNC(=O)c1ccc2c(c1)NC(=O)c1ccccc1S2 | . | 0% | 10% | 45µM* | -8% | -10%
CC1OC(OCC2OC(Oc3c(-c4ccc(O)c(O)c4)oc4cc(O)cc(O)c4c3=O)C(O)C(O)C2O)C(O)C(O)C1O (stereo unspecified) | . | -19% | . | . | . | .
COc1cc(NC(=O)c2ccc(F)cc2)c(OC)cc1NC(=O)CN1CCCCC1 | . | -10% | 16% | 50µM* | -18% | -19%
COc1cc(CNc2ccc3[nH]c(=O)[nH]c3c2)ccc1OCc1ccc(F)cc1 | -7% | -5% | 22% | ? | -26% | -6%
C[C@@H](C(=O)Nc1ccc2ccccc2c1)[C@H]1C[C@]1(C)[C@H](NS(=O)(=O)c1ccc2ccccc2c1)c1ccccc1 | . | 13% | . | . | . | .
O=C(C1COc2ccccc2O1)N1CCCC1 (stereo unspecified) | . | 14% | 33% | 1% | -12% | -8%
CC(c1ccco1)N(C)c1ncnc2ccc(-c3ccc4c(c3)OCO4)cc12 (stereo unspecified) | . | . | . | . | . | -22%
O=[N+]([O-])c1cc([N+](=O)[O-])c(Oc2c(F)cc(F)cc2F)cc1NN1CCCCC1 | -7% | -25% | ? | 50µM* | ? | ?
Cc1ccc(C2CC(C(F)(F)F)n3ncc(C(=O)NCc4ccco4)c3N2)cc1 (stereo unspecified) | -7% | 15% | -15% | 45µM* | ? | ?
O=C(O)c1ccc2c(c1)CC(c1ccccc1)OC2=O (stereo unspecified) | 5% | 13% | 29% | ? | 4% | -9%
O=C1c2cccc([N+](=O)[O-])c2C(=O)N1C1CCCCC1 | 3% | 5% | 4% | . | -13% | -31%
COc1cc(/C=C2\C(=N)N3N=C(S(C)(=O)=O)SC3=NC2=O)ccc1OS(=O)(=O)c1ccc(C)cc1 | . | -24% | -5% | 10%[59 µM] | 50µM* | 56µM*
CC(C)Oc1ccc(C(=O)Nc2nnc3n2CCS3)cc1 | . | . | 29%[57 µM] | 17%[59 µM] | -10% | -13%
CSc1ccc(/C=N/NC(=O)CN2CCN(Cc3ccc(Cl)cc3)CC2)cc1 | 12% | 0% | ? | -7%[59 µM] | 19% | -21%[57.1 µM]
COc1nsnc1NS(=O)(=O)c1ccc(NC(=S)NC(=O)c2cccnc2)cc1 | 5% | ? | ? | . | ? | 11µM*
Cc1cc(F)ccc1Oc1cc(NN2CCCCC2)c([N+](=O)[O-])cc1[N+](=O)[O-] | -7% | 1% | -15% | ? | ? | ?
CCC(C)Nc1nc(N)c([N+](=O)[O-])c(N2CCCCCC2)n1 (stereo unspecified) | . | -2% | -28% | -46% | 50µM* | ?
CCc1nc2ccccc2n1CC(=O)OCC(=O)N(CC(C)C)c1c(N)n(Cc2ccccc2)c(=O)[nH]c1=O | 1% | . | 29% | 56µM* | 6% | -5%
CCCC1=NN2C(=N)/C(=C\c3cc(C)n(Cc4ccccc4)c3C)C(=O)N=C2S1 | 1% | -18% | 50% | 5% | -2% | -24%
COc1ccc(NC(=O)c2ccc(-c3ccccc3C(F)(F)F)o2)cc1 | 13% | -9% | 35% | 71µM* | 8% | -13%
